Compound activity deposited in PubChem BioAssay by Broad Institute.
aSyn 5UTR act = Activators via SNCA 5'UTR binding, MLPCN; alpha-synuclein 5'UTR reporter, activators screen; activity score, % (tested at 7.5 µM), hits read low; 300,000 tested, 7.1% active; AID 1814, 2009; in the data active = activity score below about -60%
* = called active by the depositor. The list is a sample of the results.

SMILES | aSyn 5UTR act
CSc1ccccc1NC(=O)c1ccc(Br)o1 | -78*
COc1ccccc1C(=O)Nc1ccc2c(c1)CN(C(=O)CSC)CC2 | -109*
Cc1cc(C)cc(NC(=O)CSc2nnc(-c3ccccc3Br)o2)c1 | -67*
C=CCNC(=O)C1CC(=O)N(c2ccc(OCc3ccccc3Cl)cc2)C1 (stereo not given) | -111*
CC(C)CN=CC1=C(O)c2ccccc2C1=O | -83*
O=C(Nc1nc2ccccc2[nH]1)c1ccc(Cl)c(S(=O)(=O)N2CCCC2)c1 | -148*
Cc1nnc(SCC(=O)c2cc(C)n(-c3ccc4c(c3)OCO4)c2C)s1 | -151*
CCCn1c(N)c(Sc2ccc(C)cc2)c(=O)n(CCC)c1=O | -79*
O=C(/C=C/c1ccc2c(c1)OCO2)c1ccc[nH]1 | -279*
Cc1cccc(-n2nnc(C(=O)Nc3ccc(F)cc3)c2N)c1 | -196*
Cc1ccccc1CSc1ccc(-c2ccc3c(c2)OCO3)nn1 | -83*
O=c1nc(/C=C/c2ccc(-c3ccc(F)cc3)o2)cc(C(F)(F)F)[nH]1 | -62*
CCOC(=O)c1nnc2cc(-c3ccc(Br)cc3)nn2c1C | -114*
CC(=O)c1ccc(NCC2COc3ccccc3O2)c([N+](=O)[O-])c1 (stereo not given) | -179*
Cc1ccc(NC(=O)COc2ccccc2C=O)cc1Cl | -121*
C=CCN=C(NC#N)SCC(=O)c1cccc(OC)c1 | -104*
COc1ccccc1C(=O)Nc1cc(-c2ccc(C)cc2)no1 | -178*
CC1(C)CC(=O)/C(=N/Nc2ccc(Cl)cc2)CO1 | -230*
Cc1nc2ccc3nc(NC(=O)c4ccco4)sc3c2s1 | -152*
C=CCc1ccc(OCCn2cccc2C=O)c(OC)c1 | -140*
Cc1ccc(NCC(=O)Nc2ccc(Br)cc2)cc1F | -77*
CC(C)c1ccc(NC(=O)[C@@H]2CCC(=O)N2C2OC(=O)c3ccccc32)cc1 (stereo not given in full) | -79*
O=C(Nc1nc2ccc(Cl)cc2s1)C1CCCO1 (stereo not given) | -127*
Cc1ccc(CNc2ccc3c(c2)ncn3C(C)C)cc1 | -144*
COc1ccccc1C(=O)Nc1ccc(-c2nnn(CC(=O)N3CCN(C(=O)c4ccco4)CC3)n2)cc1 | -79*
SMILES | aSyn 5UTR act
COC(=O)/C=C/c1ccccc1S(=O)(=O)N(Cc1ccccc1)Cc1ccco1 | 89
CC(C)C[C@@H](CSc1ccc(Br)cc1)N1CCN(C)CCC1=O | -141*
Cc1ccc2oc(-c3cccc(NC(=O)c4ccc(Br)o4)c3)nc2c1 | -94*
CCOc1ccc(-c2ccc(SCc3ccccn3)nn2)cc1 | -132*
CCOC(=O)c1cc(C(=O)Nc2ccc(C)c(F)c2)nn1C | -224*
Cc1ccc(C2=N/C(=C/N3CCOCC3)C(=O)O2)cc1 | -100*
CC(=O)N(C)c1ccc(NC(=O)Nc2ccc(Cl)cc2)cc1 | -135*
CCCCNC(=O)c1cc(-c2ccc(OC)cc2)on1 | -144*
CCOc1ccc(/C=C/c2nc(C#N)c(NCCCOC)o2)cc1 | -150*
O=C(CCCN1C(=O)/C(=C/c2ccccc2Cl)SC1=S)NNC(=O)c1ccc(Cl)cc1Cl | 71
Nc1nnc(SCC(=O)c2ccc3ccccc3c2)s1 | -135*
CN1CCN(CC(=O)Nc2nc(-c3c[nH]c4ccccc34)cs2)CC1 | -62*
Cc1ccc2nc(SCC(=O)N3CCCC3)[nH]c2c1 | -129*
Clc1cccc2sc(N3CCOCC3)nc12 | -64*
Cc1[nH]c2ccccc2c1/C=C(\C#N)C(=O)NC1CC1 | -80*
CN(C(=O)c1ccncc1)c1nnc(-c2ccccn2)s1 | -66*
Cc1cc(C)c2cc(CN(CCO)C(=O)Nc3ccc(Cl)cc3)c(=O)[nH]c2c1 | 53
COc1cc(/C=N/n2cnnc2)ccc1OCc1ccccc1 | -72*
O=C(Nc1nc2c(s1)CN(Cc1ccccc1)CC2)C1CCC1 | -108*
Cc1c(C(=O)C(=O)N2c3ccc(F)cc3CCC2C)c2ccccc2n1C (stereo not given) | 62
O=[N+]([O-])c1ccc(N/N=C/c2ccccc2O)cc1 | -165*
O=C(N/N=C/c1ccc2nccnc2c1)c1ccccc1O | -150*
O=C(NC(=O)c1ccccc1)Nc1ccccc1 | 72
Cc1cc(C(=O)NNC(=S)NC2CCCCC2)cs1 | -77*
C=CCNc1nc(Cl)nc(Nc2ccccc2)n1 | -72*
SMILES | aSyn 5UTR act
O=C(Nc1ccc(NC(=O)C2CCCCC2)nc1)c1ccccn1 | -108*
CCn1cnc2sc(C(=O)Oc3cccc(C)c3)c(C)c2c1=O | -67*
COc1cc(/C=N/Nc2ccc(C(=O)O)cc2)cc(OC)c1OC | -148*
O=C(c1ccco1)N1CCN(c2ccc(Cl)cc2)CC1 | -130*
COc1cc(C=C2C(=O)OC(C)(C)OC2=O)ccc1OCC(=O)Nc1ccccc1 | -123*
CC1CC(=O)c2c(cc3c(-c4c(O)cc(O)c5c(O)c6c(cc45)OC(C)CC6=O)c(O)cc(O)c3c2O)O1 (stereo not given) | 70
COc1ccc(Oc2c(C)oc3cc(OC(=O)N4CCOCC4)ccc3c2=O)cc1 | 56
CCOC(=O)CNC(=O)CSc1nnc(NC(=O)c2ccc(C)cc2)s1 | 74
Fc1ccc(CSc2nnc(-c3cccs3)o2)cc1 | -88*
Cc1nnc(SCC(=O)c2cc(C)n(C3CC3)c2C)s1 | -146*
C/C(=N\Nc1ccc(C)c(Cl)c1)c1cccnc1 | -105*
Cc1ccsc1/C=N/NC(=O)c1sccc1C | -167*
CCn1ncc(NC(=S)Nc2ccc3c(c2)OCO3)c1C(N)=O | -180*
O=C(N/N=C/c1ccc(N2CCOCC2)s1)c1ccccc1Cl | -116*
Cc1ccc(N=Nc2ccc(N)cc2C)c(S(N)(=O)=O)c1 | -80*
CCOc1ccc2nc(NC(=S)N(C)C)sc2c1 | -82*
COc1cc2c(C#N)c(N3CCc4ccccc4C3)nc(N)c2c(N)n1 | -88*
Cc1cc(C)nc(NC(=S)Nc2ccccc2)n1 | -84*
CC1(C)Cc2c(sc(NC(=O)c3ccco3)c2C#N)CO1 | -100*
N#C/C(=C\c1ccc(N2CCOCC2)c([N+](=O)[O-])c1)c1nc2ccccc2[nH]1 | -163*
Cc1ccc(NC(=O)c2cc(-c3ccccc3)nn2-c2ccccc2)cc1 | -98*
COc1cc(C(=O)NC(=S)NNC(=O)c2cnccn2)cc(OC)c1OC | 79
O=C(Nc1ccccc1F)Oc1cccc(OC(=O)Nc2ccccc2F)c1 | -108*
O=C(Nc1ccc(NC(=O)c2ccco2)nc1)c1cccc(F)c1 | -134*
CC(C)(C)c1ccc(/C=C/C(=O)c2ccc(NC3=NCCCS3)cc2)cc1 | -107*
SMILES | aSyn 5UTR act
CC(=O)N(C)c1ccc(NC(=O)Nc2ccc(C)cc2)cc1 | -76*
CC(=O)COc1ccc2c3c(c(=O)oc2c1C)CCCCC3 | -120*
Cc1cc(NC(=O)Nc2ccccc2Cl)no1 | -74*
Cc1ccsc1/C=N/Nc1nc(=O)[nH]nc1C | -85*
Cc1ccc(N=Nc2[nH]c3ccccc3c2O)cc1 | -80*
CCCCN1CC(O)=C(c2nc3ccccc3[nH]2)C1=N | -107*
Cc1cc(Cl)ccc1NC(=O)C1COc2ccccc2O1 (stereo not given) | -85*
CCC(C)c1ccc(NC(=O)C2CC2)cc1 (stereo not given) | -73*
O=C(Cc1cccc2ccccc12)Nc1ccc(-c2cc3ccccc3oc2=O)cc1 | 65
CCCCCCSc1nsc(NC(C)=O)n1 | -97*
O=C(Nc1ncc(Cl)cn1)c1cccs1 | -69*
COc1ccc(/C=C/C(=O)c2ccc(O)cc2)cc1 | -196*
Cc1ccsc1/C=N/NC(=O)c1ccc([N+](=O)[O-])cc1 | -88*
Fc1ccc(-n2nnc(-c3ccnc4ccccc34)n2)cc1 | -154*
CCCOc1ccc(C(=O)Nc2ccc3c(c2)OCO3)cc1 | -95*
Cc1c(Cl)c(C(=O)NNC(=S)Nc2ccccc2)nn1C | -102*
